Results published in PubChem BioAssay AID1159580 (chemical genetic matrix, 2015).
Out of some 5,500 compounds screened, about 2,000 (36%) were called active. Roughly 18% stayed inconclusive and do not appear here. Cut-off read from the data, not from the text of the source: active = normalized growth mostly below about 0.91 (no sharp cut-off); inconclusive = no clear call, values can overlap the other calls; inactive = mostly above about 0.92. The list shows a part of the results.

Assay: chemical genetic growth profiling, strain panel (AID 1159580);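 note: tested at 20 µM; growth read once vehicle control cultures reached saturation at 30 °C; 1 = growth at the plate median or of vehicle wells; lower values mean less growth of the strain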
Conditions: growth OD
[1] = S. cerevisiae deletion strains, locus YJR075W, strain HOC1, active compounds read low
[2] = S. cerevisiae deletion strains, locus YNL153C, strain GIM3, active compounds read low
[3] = S. cerevisiae deletion strains, locus YPL055C, strain LGE1, active compounds read low
[4] = S. cerevisiae deletion strains, locus YPL241C, strain CIN2, active compounds read low
[5] = S. cerevisiae deletion strains, locus YDL101C, strain DUN1, active compounds read low
[6] = S. cerevisiae deletion strains, locus YHR030C, strain SLT2, active compounds read low

Measured: normalized growth

COCC(=O)O[C@]1(CCN(C)CCCc2nc3ccccc3[nH]2)CCc2cc(F)ccc2[C@@H]1C(C)C
inactive: S. cerevisiae deletion strains, locus YAL040C, strain CLN3, active compounds read low 1 | S. cerevisiae deletion strains, locus YCL061C, strain MRC1 (second series), active compounds read low 1 | S. cerevisiae deletion strains, locus YDR363W, strain ESC2, active compounds read low 1 | S. cerevisiae deletion strains, locus YER002W, strain NOP16, active compounds read low 1.02 | [1] 0.967 | [2] 0.941 | S. cerevisiae deletion strains, locus YNL175C, strain NOP13, active compounds read low 1.03 | S. cerevisiae deletion strains, locus YNL197C, strain WHI3, active compounds read low 1.04 | S. cerevisiae deletion strains, locus YNL224C, strain SQS1, active compounds read low 1.03 | S. cerevisiae deletion strains, locus YOR083W, strain WHI5 (second series), active compounds read low 1.03 | [3] 0.929 | [4] 0.985

O=C(CCSc1cccs1)Nc1cccc(C(F)(F)F)c1
active: [6] 0.84 | S. cerevisiae deletion strains, locus YLR113W, strain HOG1, active compounds read low 0.711 | S. cerevisiae deletion strains, locus YPL256C, strain CLN2, active compounds read low 0.796
inactive: S. cerevisiae deletion strains, locus YAR019C, strain CDC15, active compounds read low 0.936 | S. cerevisiae deletion strains, locus YBL105C, strain PKC1, active compounds read low 0.922 | S. cerevisiae deletion strains, locus YBR135W, strain CKS1, active compounds read low 0.929 | S. cerevisiae deletion strains, locus YBR136W, strain MEC1, active compounds read low 0.911 | S. cerevisiae deletion strains, locus YBR160W, strain CDC28, active compounds read low 0.926 | S. cerevisiae deletion strains, locus YDL017W, strain CDC7, active compounds read low 0.922 | S. cerevisiae deletion strains, locus YDL028C, strain MPS1, active compounds read low 0.93 | [5] 0.921 | S. cerevisiae deletion strains, locus YDL108W, strain KIN28, active compounds read low 0.946 | S. cerevisiae deletion strains, locus YDL132W, strain cdc53, active compounds read low 0.92 | S. cerevisiae deletion strains, locus YDL214C, strain PRR2, active compounds read low 0.911 | S. cerevisiae deletion strains, locus YDR052C, strain DBF4, active compounds read low 0.948 | S. cerevisiae deletion strains, locus YDR054C, strain cdc34, active compounds read low 0.916 | S. cerevisiae deletion strains, locus YDR226W, strain ADK1, active compounds read low 0.93 | S. cerevisiae deletion strains, locus YDR477W, strain SNF1, active compounds read low 0.966 | S. cerevisiae deletion strains, locus YER123W, strain YCK3, active compounds read low 0.915 | S. cerevisiae deletion strains, locus YER133W, strain GLC7, active compounds read low 0.965 | S. cerevisiae deletion strains, locus YFL009W, strain cdc4, active compounds read low 0.945 | S. cerevisiae deletion strains, locus YFL029C, strain CAK1, active compounds read low 0.925 | S. cerevisiae deletion strains, locus YFR003C, strain YPI1, active compounds read low 0.93 | S. cerevisiae deletion strains, locus YFR019W, strain FAB1, active compounds read low 0.931 | S. cerevisiae deletion strains, locus YFR028C, strain CDC14, active compounds read low 0.952 | S. cerevisiae deletion strains, locus YGR040W, strain KSS1, active compounds read low 0.961 | S. cerevisiae deletion strains, locus YGR052W, strain FMP48, active compounds read low 0.952 | S. cerevisiae deletion strains, locus YGR092W, strain DBF2, active compounds read low 0.872 | S. cerevisiae deletion strains, locus YHR079C, strain IRE1, active compounds read low 0.853 | S. cerevisiae deletion strains, locus YHR082C, strain KSP1, active compounds read low 0.884 | S. cerevisiae deletion strains, locus YHR205W, strain SCH9, active compounds read low 0.807 | S. cerevisiae deletion strains, locus YIL147C, strain SLN1, active compounds read low 0.927 | S. cerevisiae deletion strains, locus YJL095W, strain BCK1, active compounds read low 0.888 | S. cerevisiae deletion strains, locus YJL128C, strain PBS2, active compounds read low 0.865 | S. cerevisiae deletion strains, locus YJL157C, strain FAR1, active compounds read low 0.949 | S. cerevisiae deletion strains, locus YJR016C, strain ILV3, active compounds read low 0.92 | S. cerevisiae deletion strains, locus YJR066W, strain TOR1 (second series), active compounds read low 0.992 | S. cerevisiae deletion strains, locus YJR066W, strain TOR1, active compounds read low 0.905 | S. cerevisiae deletion strains, locus YKL048C, strain ELM1, active compounds read low 0.92 | S. cerevisiae deletion strains, locus YKL067W, strain YNK1, active compounds read low 0.927 | S. cerevisiae deletion strains, locus YKL101W, strain HSL1, active compounds read low 0.911 | S. cerevisiae deletion strains, locus YKL193C, strain SDS22, active compounds read low 0.913 | S. cerevisiae deletion strains, locus YKL203C, strain TOR2, active compounds read low 1.01 | S. cerevisiae deletion strains, locus YLR133W, strain CKI1, active compounds read low 0.936 | S. cerevisiae deletion strains, locus YLR403W, strain SFP1, active compounds read low 0.965 | S. cerevisiae deletion strains, locus YML070W, strain DAK1, active compounds read low 0.891 | S. cerevisiae deletion strains, locus YMR001C, strain CDC5, active compounds read low 0.924 | S. cerevisiae deletion strains, locus YMR205C, strain PFK2 (second series), active compounds read low 0.913 | S. cerevisiae deletion strains, locus YMR277W, strain FCP1, active compounds read low 0.919 | S. cerevisiae deletion strains, locus YNL006W, strain LST8, active compounds read low 0.938 | S. cerevisiae deletion strains, locus YNL020C, strain ARK1, active compounds read low 0.923 | S. cerevisiae deletion strains, locus YNL161W, strain CBK1, active compounds read low 0.918 | S. cerevisiae deletion strains, locus YNL183C, strain NPR1, active compounds read low 0.857 | S. cerevisiae deletion strains, locus YNL207W, strain RIO2, active compounds read low 0.921 | S. cerevisiae deletion strains, locus YNL222W, strain SSU72, active compounds read low 0.923 | S. cerevisiae deletion strains, locus YNL307C, strain MCK1 (second series), active compounds read low 0.88 | S. cerevisiae deletion strains, locus YOL078W, strain AVO1, active compounds read low 0.917 | S. cerevisiae deletion strains, locus YOL136C, strain PFK27, active compounds read low 0.889 | S. cerevisiae deletion strains, locus YOR061W, strain CKA2, active compounds read low 0.927 | S. cerevisiae deletion strains, locus YOR119C, strain RIO1, active compounds read low 0.964 | S. cerevisiae deletion strains, locus YOR231W, strain MKK1, active compounds read low 0.854 | S. cerevisiae deletion strains, locus YOR329C, strain SCD5, active compounds read low 0.921 | S. cerevisiae deletion strains, locus YPL031C, strain PHO85, active compounds read low 0.961 | S. cerevisiae deletion strains, locus YPL153C, strain RAD53, active compounds read low 0.962 | S. cerevisiae deletion strains, locus YPL204W, strain HRR25, active compounds read low 0.953 | S. cerevisiae deletion strains, locus YPL209C, strain IPL1, active compounds read low 0.92 | S. cerevisiae deletion strains, locus YPR025C, strain CCL1, active compounds read low 0.932 | S. cerevisiae deletion strains, locus YPR106W, strain ISR1, active compounds read low 0.918 | S. cerevisiae deletion strains, locus YPR111W, strain DBF20, active compounds read low 0.901 | S. cerevisiae deletion strains, strain NNK1, active compounds read low 0.888 | S. cerevisiae deletion strains, strain TSCII, active compounds read low 0.921

O=C(O)CCNC(=S)Nc1cccc(C(F)(F)F)c1
inactive: S. cerevisiae deletion strains, locus YAL013W, strain DEP1, active compounds read low 0.998 | S. cerevisiae deletion strains, locus YBR229C, strain ROT2, active compounds read low 1.01 | S. cerevisiae deletion strains, locus YCL061C, strain MRC1, active compounds read low 0.99 | [5] 1.01 | S. cerevisiae deletion strains, locus YDL134C, strain PPH21, active compounds read low 0.983 | S. cerevisiae deletion strains, locus YDR150W, strain NUM1, active compounds read low 1.03 | S. cerevisiae deletion strains, locus YEL061C, strain CIN8, active compounds read low 1.02 | S. cerevisiae deletion strains, locus YGR078C, strain PAC10, active compounds read low 1.01 | S. cerevisiae deletion strains, locus YGR229C, strain SMI1, active compounds read low 0.982 | [6] 0.996 | S. cerevisiae deletion strains, locus YHR087W, strain rtc3, active compounds read low 1.02 | S. cerevisiae deletion strains, locus YJR043C, strain POL32, active compounds read low 0.987 | [1] 0.997 | S. cerevisiae deletion strains, locus YLR039C, strain RIC1, active compounds read low 0.976 | S. cerevisiae deletion strains, locus YLR058C, strain SHM2 (second series), active compounds read low 0.999 | S. cerevisiae deletion strains, locus YLR085C, strain ARP6, active compounds read low 0.971 | S. cerevisiae deletion strains, locus YLR262C, strain YPT6, active compounds read low 0.986 | S. cerevisiae deletion strains, locus YML094W, strain GIM5, active compounds read low 1.11 | S. cerevisiae deletion strains, locus YMR219W, strain ESC1, active compounds read low 1 | S. cerevisiae deletion strains, locus YMR263W, strain SAP30, active compounds read low 0.984 | [2] 1.01 | S. cerevisiae deletion strains, locus YNL298W, strain CLA4 (second series), active compounds read low 0.985 | S. cerevisiae deletion strains, locus YNL322C, strain KRE1, active compounds read low 1.01 | S. cerevisiae deletion strains, locus YNR030W, strain Alg12, active compounds read low 1.03 | [3] 1.04 | [4] 0.918 | S. cerevisiae deletion strains, locus YPR135W, strain CTF4, active compounds read low 1.06 | S. cerevisiae strains, strain wild type, active compounds read low 0.966
